Screening data deposited in PubChem BioAssay by several laboratories.
ERb coact inh – blocks coactivator binding to human estrogen receptor beta; Q92731; TR-FRET ER-beta LBD / SRC1-Cy5 peptide binding; receptor agonist-loaded with 1 µM estradiol; inhibition, % at 25.6 µM; 1.3% of 86,000 active;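 active = compounds whose percent inhibition of the receptor-coactivator binding signal exceeds about 50% in the single-dose screen, limit read from the data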;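 also: 0% = receptor plus peptide wells without compound and 100% = peptide-only wells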
Target sequence (Q92731 whole entry, looked up, the tested form may be a part): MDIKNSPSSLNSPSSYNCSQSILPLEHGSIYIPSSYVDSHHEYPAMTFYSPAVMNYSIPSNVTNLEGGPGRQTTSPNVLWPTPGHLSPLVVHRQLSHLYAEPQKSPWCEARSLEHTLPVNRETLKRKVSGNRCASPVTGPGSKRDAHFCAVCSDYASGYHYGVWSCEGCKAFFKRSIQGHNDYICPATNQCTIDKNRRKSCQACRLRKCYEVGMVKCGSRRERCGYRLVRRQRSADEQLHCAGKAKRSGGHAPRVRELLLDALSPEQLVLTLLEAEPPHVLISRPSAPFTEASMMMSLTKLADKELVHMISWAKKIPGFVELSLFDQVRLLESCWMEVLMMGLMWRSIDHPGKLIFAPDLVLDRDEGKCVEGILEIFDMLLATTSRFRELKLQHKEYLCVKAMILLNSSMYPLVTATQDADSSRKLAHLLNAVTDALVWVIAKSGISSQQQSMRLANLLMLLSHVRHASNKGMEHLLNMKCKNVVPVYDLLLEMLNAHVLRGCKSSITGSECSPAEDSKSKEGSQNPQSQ
Smad3 inh – blocks human Smad3 binding to FoxH1 peptide; P84022; TR-FRET Smad3/Dy647-FoxH1 peptide binding, europium anti-His; 0.29% of 88,000 active; inhibition, % at 25 µM;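 active = compounds that reduce the energy-transfer binding signal between the protein and its labelled peptide by more than half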;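 also: 0% = Smad3 plus labelled peptide maximal FRET and 100% = peptide-only background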
ERa SRC1 pot – ER-alpha (human) coactivator binding potentiation; 1.3% of 86,000 active; coactivator binding (% of control), % at 25.6 µM; TR-FRET ERalpha-LBD/SRC-Cy5 coactivator binding, 2 h; 100 = basal binding, no effect; in the data active = activity above about 200%;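 also: binding measured in presence of low estradiol as agonist stimulus; 0% = peptide alone without receptor and 100% = receptor with peptide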
FAK blocker – inhibitors of human focal adhesion kinase | Q05397 | biochemical FAK kinase activity assay | inhibition, %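 (tested at 7 µM)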 | 0.84% of 97,000 active; in the data active = inhibition above about 19%;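 also: 0% = DMSO and 100% = reference compound high control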
ERa coact inh – ER-alpha (human) coactivator binding inhibition | inhibition, % at 25.6 µM | 1.7% of 86,000 active | TR-FRET ER-alpha LBD / SRC-1 peptide, estradiol-bound | AID 629; in the data active = inhibition above about 50%;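 also: 0% = receptor plus peptide control and 100% = peptide only without receptor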
Starred values were filed as active, the others as inactive; i = inactive; · = no result shown; [ ] = dose if it differs, or a comment. Only some compounds are listed: those with a hit (about 3.3% of all), similar ones and a draw of the others.

SMILES | ERb coact inh | Smad3 inh | ERa SRC1 pot | FAK blocker | ERa coact inh
N#C/C(=C(/O)CSc1nnc(Cc2cccs2)n1C1CCCCC1)c1nc2ccccc2[nH]1 | -3 | 7 | 58 | · | 77*[fluorescence artefact?]
O=C(O)C[C@@H](C(=O)O)C1c2ccccc2-c2ccccc21 | · | 7 | · | · | ·
N=c1c(C(=O)NCc2ccc3c(c2)OCO3)cc2c(=O)n3ccccc3nc2n1Cc1cccnc1 | 57* | 13 | 4 | · | 92*[fluorescence artefact?]
NCCc1nc(-c2nc(C(=O)O)cs2)cs1 | · | -6 | · | · | ·
COc1ccc(OC)c(NC(=O)C2CCN(c3cc(-c4ccccc4)nc4ncnn34)CC2)c1 | 56*[fluorescence artefact?] | 3 | 127 | 2 | 31
CN1CCc2c(sc(/N=C/c3ccco3)c2C(N)=O)C1 | 0 | -5 | 104 | 1 | -9
CCCc1cc(=O)[nH]c(/N=C(/NC(=O)C(C)N2C(=O)c3ccccc3C2=O)Nc2ccccc2)n1 (stereo not given) | -6 | 53* | 98 | -1 | -27
O=C(O)[C@@H](O)[C@@H](O)[C@H](O)C(=O)CO | · | 2 | · | · | ·
Cc1cc2c(cc1C)NC(c1cccnc1)C1=C(CC(C)(C)CC1=O)N2 (stereo not given) | -5 | 4 | 105 | -1 | 1
CC1(C)C(=O)Nc2ccccc2N1C(=O)COc1ncnc2c(Cl)cc(Cl)cc12 | -3 | -6 | 93 | -2 | -6
CC(=O)C1=C(O)C(=O)N(CCNCCO)C1c1ccccc1 (stereo not given) | -12 | -2 | 90 | -2 | -12
Cc1cccc(Nc2cc(Cl)nc(SCC(=O)O)n2)c1C | · | 8 | · | · | ·
CCc1nnc2n1N=C(c1ccc(-c3ccc(Cl)cc3Cl)o1)CS2 | 17 | -1 | 80 | -7 | 40
Cc1ccc(-c2nn3c(C)nnc3s2)cc1NC(=O)COc1ccc(Cl)cc1 | 9 | -2 | 325* | -8 | 7
O=C(O)c1cc(Nc2nc(N3CCOCC3)nc(N3CCOCC3)n2)ccc1Cl | 9 | -7 | 106 | 2 | 2
CSc1nnnc2ccccc12 | · | 4 | · | · | ·
CCC(Sc1nc2ccccc2c2nc3ccccc3n12)C(=O)NCc1ccco1 (stereo not given) | 61*[fluorescence artefact?] | -2 | 247*[fluorescence artefact?] | 3 | 77*[fluorescence artefact?]
C[C@H]1[C@H](O)[C@@H](C)C=CC=CC=CC=CC=CC=CC=C[C@H](O[C@H]2O[C@@H](C)[C@H](O)[C@@H](N)[C@@H]2O)C[C@@H]2O[C@@](O)(C[C@@H](O)C[C@@H](O)[C@@H](O)CC[C@@H](O)C[C@@H](O)CC(=O)O[C@H]1C)C[C@H](O)[C@H]2C(=O)O | · | 17 | · | · | ·
c1cncc(Oc2cccc(Oc3cccnc3)c2)c1 | 98*[fluorescence artefact?] | -2 | 90 | 4 | -8
CCCc1cc(=O)[nH]c(/N=C(/NC(=O)c2ccccc2)Nc2ccc3c(c2)OCCO3)n1 | -11 | 1 | 113 | 1 | -1
C=CCn1c(NC(=O)c2ccccc2)c(C#N)c2nc3ccccc3nc21 | 42 | 67* | 36 | · | 74*[fluorescence artefact?]
CCOC(=O)c1cnn(-c2nc(SC)nc3sc4c(c23)CCC4)c1N | 60* | 14 | 61 | 7 | 75*[fluorescence artefact?]
CNC(=O)c1c(NC(=O)c2nc3ccccc3s2)sc2c1CCC2 | 53* | 4 | 61 | -3 | 72*[fluorescence artefact?]
CCN1C(=O)/C(=c2\o/c(=C3\C=Cc4ccccc4N3CC)c(=O)n2CC)SC1=S | 36 | 2 | 18 | 0 | 77*[fluorescence artefact?]
O=S(=O)(O)c1cc(O)c2c(N=Cc3ccccc3O)cc(S(=O)(=O)O)cc2c1 | · | -2 | · | · | ·
SMILES | ERb coact inh | Smad3 inh | ERa SRC1 pot | FAK blocker | ERa coact inh
Cn1c(=O)c2c(nc(Oc3ccc4c(c3)OCO4)n2Cc2ccc(Br)cc2)n(C)c1=O | 52* | -19 | 103 | · | 2
Oc1ccc(Cc2nccc3cc(O)c(O)cc23)cc1O | · | 89* | · | · | ·
Cc1ccc(-c2nnn(CC(=O)NCC3CC3)n2)o1 | -14 | 3 | 103 | 2 | -3
Cc1ccc(/C=c2\sc3nc(-c4cccnc4)nn3c2=O)cc1 | 48 | 9 | 61 | -2 | 69*[fluorescence artefact?]
O=c1/c(=C/c2ccccn2)sc2nc3ccccc3n12 | 47 | 19 | 68 | 17 | 90*[fluorescence artefact?]
O=CN[C@@H](Cc1cnc[nH]1)C(=O)O | · | 0 | · | · | ·
O=C1CSC(c2cn(-c3ccccc3)nc2-c2cc3ccccc3oc2=O)N1Cc1cccnc1 (stereo not given) | -4 | -4 | 118 | -1 | 0
CCCCCNC(=O)C1CC=CCC1C(=O)O (stereo not given) | -2 | 3 | 273*[fluorescence artefact?] | 0 | -2
CCSc1nnc(NC(=O)COc2ccc3ccccc3c2)s1 | 11 | 6 | 259*[fluorescence artefact?] | 0 | 21
O=C1CCCC2=C1C(c1ccc(Cl)cc1)N1C(=O)CCSC1=N2 (stereo not given) | 6 | 5 | 98 | 1 | -5
CCOc1ccccc1C(=O)Nc1cccc(-c2nnc(-c3ccccc3)o2)c1 | 25 | -13 | 317*[fluorescence artefact?] | 12 | 39
O=C(NCC1CCCO1)c1cc(-c2ccco2)nc2ccccc12 (stereo not given) | 75*[fluorescence artefact?] | 10 | 43 | 1 | 69*[fluorescence artefact?]
Clc1ccc(Cc2nc(-c3cccnc3)no2)cc1 | · | · | · | -3 | ·
O=C(COC(=O)c1cccc(S(=O)(=O)N2CCc3ccccc3C2)c1)NCc1ccco1 | 53* | 6 | 71 | · | 65*
C[C@@]1(C(=O)O)CCC[C@@H]1C(=O)O | · | 15 | · | · | ·
Nc1ncnc2c1nc(-c1ccccc1)n2[C@H]1O[C@@H](CO)[C@H](O)[C@H]1O | · | 14 | · | · | ·
COc1ccc(NC(=O)c2cn(-c3ccccc3)nc2-c2cc3ccccc3o2)cc1 | · | · | · | -5 | ·
Nc1ncnc2nc[nH]c12.Nc1ncnc2nc[nH]c12.[Cl][Pt]([Cl])([Cl])[Cl] | · | 71* | · | · | ·
CN(C)CCSCCO | · | 1 | · | · | ·
CCc1nnc2n1N=C(c1ccc(-c3cc(Cl)ccc3Cl)o1)CS2 | 34 | 4 | 79 | 12 | 59*
C(CCc1nnc2c(n1)CCCC2)Cc1nnc2c(n1)CCCC2 | · | -3 | · | · | ·
COc1ccc(CSc2nnc(Cc3sc(-c4ccccc4)nc3-c3ccccc3)o2)cc1 | -18 | 1 | 438*[fluorescence artefact?] | 2 | -41
CCN1C(=O)/C(=C2/C=Cc3ccccc3N2C)OC1=S | 63*[fluorescence artefact?] | 8 | 96 | -2 | 66*[fluorescence artefact?]
O=C(Nc1ccc(Cl)c(Cl)c1)N1CC=CCC1 | 0 | 5 | 104 | · | 1
CC(=O)c1c(COC(=O)c2ccncc2)nc2ccccc2[n+]1[O-] | 62*[fluorescence artefact?] | 10 | 34 | 3 | 50
SMILES | ERb coact inh | Smad3 inh | ERa SRC1 pot | FAK blocker | ERa coact inh
COC(=O)c1sc(N2C(=O)c3oc4ccccc4c(=O)c3C2c2cccs2)nc1C (stereo not given) | · | · | · | -2 | ·
COc1cc2c(=O)n(Cc3ccco3)c(=O)n(CC(=O)c3cccc(Br)c3)c2cc1OC | 16 | -18 | 283*[fluorescence artefact?] | -4 | 25
COCCCn1c2nc3ccccc3nc2c2c(=O)n(Cc3cccs3)cnc21 | -10 | 28 | 98 | -2 | -5
N=C1/C(=C/c2cccs2)C(=O)N=C2SN=C(SCc3ccccc3)N12 | · | · | · | -4 | ·
CCCc1nnc(NC(=O)c2c(O)c3cccc4c3n(c2=O)CCC4)s1 | 56*[fluorescence artefact?] | 45 | 93 | · | 15
Cc1ccc(-c2csc3ncn(CC(=O)N4CCOCC4)c(=O)c23)cc1C | 78*[fluorescence artefact?] | 3 | 68 | 3 | 16
CCOc1ccc(N2CSC3=C(C#N)C(c4ccco4)CC(=O)N3C2)cc1 (stereo not given) | 52* | 10 | 94 | -1 | 51*
CCOC(=O)c1sc(=NC(=O)c2cc(OC)c(OC)c(OC)c2)n(C)c1C | 21 | 10 | 208* | -3 | 17
O=C(Nc1ccc2c(c1)OCO2)Nc1ccc(Br)cn1 | 33 | 0 | 228* | 3 | 15
